Rows were chosen to be rich in hits. Some 6.7% of all compounds tested hit in one or more screens of this group.
Pf Dd2 growth: blocks growth of Plasmodium falciparum Dd2 parasites. P. falciparum Dd2 growth, SYBR Green, 72 h; active compounds read low. activity change, % at 10 µM. 94,000 compounds, 2.3% hits. AID 1159554; in the data active = activity change below about -80%; inconclusive = no clear call, values can overlap the other calls
C diff growth: C. difficile growth inhibition; AID 1259249; growth activity, negative = inhibition, % at 16 µg/mL (by protocol); 86,000 compounds, 0.25% hits; Clostridium difficile clinical isolate growth, OD600, 24 h; active compounds read low;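 active = mean growth activity at or below -80% and every replicate also at or below -80%; inconclusive = mean at or below -80% but some replicate above -80%; inactive = mean growth activity above -80%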
T cruzi growth-1: T. cruzi proliferation inhibition. T. cruzi beta-gal in NIH3T3, GalScreen luminescence, 90 h. inhibition, % at 8.34 µM. 77,000 compounds, 5.9% hits. AID 624255;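 active = mean inhibition above about 93%, with at least 55% of replicates each passing it, limit read from the data, passing the limit was not always enough; inconclusive = only one of those two conditions holds; inactive = neither condition holds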
T cruzi growth-2: Trypanosoma cruzi proliferation inhibition. T. cruzi beta-gal in NIH3T3, GalScreen luminescence, 90 h. shares compounds with T cruzi growth-1. 5,600 compounds, 72% hits. inhibition, % at 8.35 µM;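 active = mean replicate inhibition above about 95% and at least 55% of replicates individually reaching it, limit read from the data; inconclusive = only one of the two criteria is met; inactive = neither criterion is met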
T cruzi growth-3: blocks T. cruzi growth in NIH3T3 host cells. shares compounds with T cruzi growth-1. 5,600 compounds, 21% hits. inhibition, % at 2.09 µM. T. cruzi beta-gal in NIH3T3, GalScreen luminescence, 90 h;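 active = mean inhibition above about 95%, with at least 55% of replicates also reaching it, limit read from the data; inconclusive = meets just one of the two conditions; inactive = meets neither condition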
3T3 cytotox: cytotoxicity in mouse NIH/3T3 fibroblasts. shares compounds with T cruzi growth-1. NIH/3T3 viability, CellTiter-Glo ATP luminescence, 90 h. cytotoxicity (signal decrease), % at 8.35 µM. 5,600 compounds, 14% hits. AID 651742;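 active = mean signal decrease across replicates above about 35% based on untreated-well scatter, with enough replicates individually passing, limit read from the data; inconclusive = no rule stated though some were filed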
NIH3T3 tox 2: cytotoxicity in mouse NIH/3T3 fibroblasts; shares compounds with T cruzi growth-1; NIH/3T3 viability, CellTiter-Glo ATP luminescence, 90 h; inhibition, % at 24.9 µM; 5,600 compounds, 56% hits;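 active = mean loss of cell viability signal at or above a set limit, and enough replicates individually reaching it; inconclusive = meets only the mean limit or only the replicate share; inactive = meets neither condition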
Numbers stand for hits; . = inactive; ? = inconclusive; / = not tested or not shown.

SMILES	Pf Dd2 growth	C diff growth	T cruzi growth-1	T cruzi growth-2	T cruzi growth-3	3T3 cytotox	NIH3T3 tox 2
COc1ccccc1C#Cc1ccc([C@H]2[C@H](CO)N3CCCCN(C(=O)C4CC4)C[C@@H]23)cc1	.	.	106	109	.	.	104
C[C@@H]1CCCCO[C@@H](CN(C)Cc2ccc(C(F)(F)F)cc2)[C@@H](C)CN([C@H](C)CO)C(=O)c2cc(NC(=O)Nc3cccc4ccccc34)ccc2O1	.	.	102	104	.	.	.
C[C@@H](O)C#Cc1ccc([C@@H]2[C@@H](CO)N3CCCCN(S(=O)(=O)Cc4ccccc4)C[C@H]23)cc1	.	.	.	/	/	/	/
CC(=O)N[C@H]1CC[C@@H](CCNC(=O)C2CCCC2)O[C@H]1CO	.	.	/	/	/	/	/
C[C@@H]1CN([C@H](C)CO)C(=O)c2cccc(NS(C)(=O)=O)c2O[C@H]1CN(C)C(=O)NC1CCCCC1	.	.	/	/	/	/	/
CCCC(=O)Nc1ccc2c(c1)C(=O)N(C)[C@H]1CC[C@H](CC(=O)NCCN3CCCCC3)O[C@H]1CO2	.	.	.	/	/	/	/
C[C@@H]1CN([C@@H](C)CO)C(=O)c2cc(NS(=O)(=O)c3cccs3)ccc2O[C@@H](C)CCCCO[C@H]1CN(C)Cc1ccc(C(=O)O)cc1	.	.	.	/	/	/	/
C[C@@H]1CN([C@H](C)CO)C(=O)CCCn2nncc2CO[C@@H]1CN(C)Cc1ccc2cccnc2c1	.	/	.	/	/	/	/
O=C(C[C@@H]1CC[C@H]2[C@@H](COC[C@@H](O)CN2S(=O)(=O)c2ccc(F)cc2)O1)NCc1ccc(Cl)c(Cl)c1	.	.	.	/	/	/	/
O=C(C[C@@H]1C[C@H]2c3cc(NC(=O)c4ccc5c(c4)OCO5)ccc3O[C@H]2[C@@H](CO)O1)NCc1ccc(Oc2ccccc2)cc1	.	.	120	.	.	45	94
Cc1ccc(S(=O)(=O)Nc2ccc3c(c2)CC(=O)N([C@H](C)CO)C[C@@H](C)[C@H](CN(C)Cc2ccc4c(c2)OCO4)O3)cc1	.	.	104	106	.	.	25
C[C@@H]1CCCCO[C@H](CN(C)Cc2ccc(C(F)(F)F)cc2)[C@@H](C)CN([C@H](C)CO)C(=O)c2cc(NS(=O)(=O)c3ccc(Cl)cc3)ccc2O1	.	.	111	105	.	.	104
C[C@@H]1CN([C@@H](C)CO)C(=O)c2cc(C#CC3CCCCC3)cnc2O[C@H]1CN(C)C	.	.	.	/	/	/	/
Cc1ccc(S(=O)(=O)Nc2ccc3c(c2)C(=O)N(C)[C@@H]2CC[C@H](CC(=O)O)O[C@H]2CO3)cc1	.	.	.	/	/	/	/
C[C@H](CO)N1C[C@H](C)[C@@H](CN(C)Cc2ccc(Oc3ccccc3)cc2)Oc2c(NC(=O)c3ccc(-c4nccs4)cc3)cccc2C1=O	.	/	?	100	112	.	.
O=C(Cc1cccnc1)N[C@@H]1CC[C@@H](CCn2cc(Cc3ccccc3)nn2)O[C@@H]1CO	.	.	.	/	/	/	/
CN1[C@H](C(=O)Nc2ccccc2)[C@@H](CO)[C@@H]2Cn3c(ccc(-c4ccccc4)c3=O)[C@@H]21	.	.	100	.	.	.	?
CN1CCN(C(=O)C[C@@H]2CC[C@@H]3[C@H](COC[C@@H](O)CN3C(=O)Nc3ccc(F)cc3)O2)CC1	.	.	.	/	/	/	/
COc1cccc(-c2ccc([C@H]3[C@@H](CO)N4CCCCN(C(=O)c5ccc6c(c5)OCO6)C[C@H]34)cc2)c1	.	.	110	105	.	.	106
C[C@@H]1CN([C@H](C)CO)S(=O)(=O)c2ccc(C#Cc3ccncc3)cc2O[C@@H]1CN(C)C(=O)C1CCC1	.	.	.	/	/	/	/
Cc1ccccc1S(=O)(=O)N1CCCCN2[C@H](CO)[C@H](c3ccc(-c4cccnc4)cc3)[C@H]2C1	.	.	100.0	107.6	.	.	79.5
COc1cccc(C#Cc2ccc3c(c2)O[C@H](CN(C)S(=O)(=O)c2ccccc2F)[C@@H](C)CN([C@@H](C)CO)S3(=O)=O)c1	.	.	118	111	116	38	27
C[C@H]1CCCCO[C@H](CN(C)Cc2ccc3c(c2)OCO3)[C@@H](C)CN([C@@H](C)CO)C(=O)c2cc(NS(=O)(=O)c3ccc(Cl)cc3)ccc2O1	.	/	?	101	.	.	104
C[C@@H]1CN([C@@H](C)CO)C(=O)Cc2cc(NS(=O)(=O)c3cn(C)cn3)ccc2O[C@H]1CN(C)C(=O)NC1CCCCC1	.	.	.	/	/	/	/
C[C@@H]1CN([C@@H](C)CO)C(=O)c2cc(NC(=O)Nc3ccc(F)cc3)ccc2O[C@@H](C)CCCCO[C@@H]1CN(C)S(=O)(=O)c1ccccc1	-84	.	103	.	.	.	.
SMILES	Pf Dd2 growth	C diff growth	T cruzi growth-1	T cruzi growth-2	T cruzi growth-3	3T3 cytotox	NIH3T3 tox 2
C[C@@H]1CN([C@H](C)CO)C(=O)c2cc(-c3cccc(F)c3)cnc2O[C@@H]1CN(C)C(=O)C1CC1	.	/	.	/	/	/	/
CO[C@H]1CN(C)C(=O)c2ccc(NC(C)=O)cc2OC[C@H](C)N(C(=O)CN2CCOCC2)C[C@H]1C	.	.	.	/	/	/	/
COc1cccc(-c2ccc3c(c2)[C@@H]2[C@@H](CCN2C(=O)C2CCCC2)[C@@H](CO)N3)c1	.	.	/	/	/	/	/
COc1ccc2c3c(n(C)c2c1)[C@@H](CO)N(Cc1ccccc1F)CC31CCN(C(C)=O)CC1	.	/	/	/	/	/	/
O=C(C[C@H]1CC[C@H]2[C@@H](COC[C@@H](O)CN2C(=O)c2cccnc2)O1)Nc1ccc(-c2ccccc2)cc1	.	.	.	/	/	/	/
C[C@@H]1CCCCO[C@H](CN(C)S(=O)(=O)c2ccc(F)cc2)[C@@H](C)CN([C@H](C)CO)C(=O)c2cc(NC(=O)Nc3cccc4ccccc34)ccc2O1	.	.	.	/	/	/	/
C[C@H]1CN([C@@H](C)CO)C(=O)c2cc(NS(=O)(=O)c3ccc(Cl)cc3)ccc2O[C@H]1CN(C)Cc1ccc(C(F)(F)F)cc1	.	.	129.4	109.3	.	.	103.2
CC=Cc1ccc2n(c1=O)C[C@@H]1[C@@H](CO)[C@H](C(=O)NCCC)[C@H]2N1C(=O)c1ccccc1F (mixture of isomers)	.	.	100.1	.	.	.	.
C[C@@H]1CN([C@H](C)CO)C(=O)c2cccc(NC(=O)Nc3cccc4ccccc34)c2O[C@H]1CN(C)C(=O)Nc1ccc(C(F)(F)F)cc1	.	.	.	/	/	/	/
COc1cccc(C#Cc2ccc3c(c2)O[C@H](CN(C)C)[C@@H](C)CN([C@@H](C)CO)S3(=O)=O)c1	.	.	/	/	/	/	/
COc1ccc(-c2ccc([C@@H]3[C@@H](C#N)N(C(=O)C4CCOCC4)[C@H]3CO)cc2)cc1	.	.	.	/	/	/	/
O=C(c1cccc(F)c1)N1CC[C@@H]2[C@H](CO)Nc3ccc(-c4ccccc4F)cc3[C@@H]21	.	.	.	/	/	/	/
CCCC#Cc1ccc([C@@H]2[C@H](C#N)N(C(=O)CN3CCOCC3)[C@H]2CO)cc1	.	.	99	.	.	.	.

Source: PubChem BioAssay
